Assay results as given in PubChem BioAssay AID1851 (National Center for Advancing Translational Sciences (NCATS), 2009).
Out of some 16,000 compounds screened, about 4,000 (25%) were called active. Another 26% or so got no clear call; they are omitted. Calls come from the whole dose curve; as a rule, active = well fitted curve in the direction sought with a large enough effect; inconclusive = small, poorly fitted or top-dose-only effect, or effect the other way; inactive = no such curve, though single readings can be large or run the other way. A selection follows.

Biological target: Cytochrome P450 2C9 (Homo sapiens) (UniProt P11712)
Sequence (P11712 whole entry, looked up): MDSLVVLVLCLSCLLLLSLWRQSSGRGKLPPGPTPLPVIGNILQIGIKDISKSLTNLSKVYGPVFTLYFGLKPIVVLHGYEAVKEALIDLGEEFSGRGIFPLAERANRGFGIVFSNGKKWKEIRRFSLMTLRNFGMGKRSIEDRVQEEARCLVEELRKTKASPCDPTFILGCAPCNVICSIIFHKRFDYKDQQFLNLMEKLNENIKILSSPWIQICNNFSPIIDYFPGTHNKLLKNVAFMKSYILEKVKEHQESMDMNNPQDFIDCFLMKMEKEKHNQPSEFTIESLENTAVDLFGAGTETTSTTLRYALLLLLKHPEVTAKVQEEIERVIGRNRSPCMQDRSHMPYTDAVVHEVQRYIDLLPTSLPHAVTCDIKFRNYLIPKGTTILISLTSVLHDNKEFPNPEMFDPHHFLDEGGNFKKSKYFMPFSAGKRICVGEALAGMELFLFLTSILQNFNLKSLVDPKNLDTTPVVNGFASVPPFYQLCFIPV
Experiment: Cytochrome panel assay with activity outcomes
Details: recombinant CYP, pro-luciferin dealkylation, luminescence, p450-cyp2c9; series mostly up to 57.1 µM; activity, negative = inhibition: at the top concentration
% is set by controls: 0 for no effect and ±100 for the full control effect.

activity, negative = inhibition, inactive:
NCC[C@H]1CCC[C@H](CCN)N1 18.1%, Cc1ccc(NC(=O)CN2C(=O)S/C(=C\c3cccn3C)C2=O)cc1 -7.98%, CC(=O)C=NCC(=O)O -1.6% [at 11.4 µM], CC(=O)n1nc(-c2ccco2)nc1N -29.7%, COc1cccc(Cn2c(=O)cnc3cnc(OC)nc32)c1 -12.8%, Cc1noc(C)c1-c1ccc2ncnc(N3CCN(C)CC3)c2c1 -6.38% [at 2.29 µM], Cc1noc(C)c1-c1cc(NCc2ccccc2)ncn1 24.9% [at 2.29 µM], Cc1cc2c(nc1C)CCCCN2C[C@H](C)O/N=C\[C@@H](C)[C@H](OCc1ccccc1)C(C)C -8.65% [at 11.4 µM], C[C@@]12CCC(=O)C=C1CC[C@H]1[C@@H]2[C@@H](O)C[C@]2(C)[C@@H]1CC[C@@]2(O)C(=O)CO -3.75% [at 11.4 µM], Cc1ccc(-n2[nH]c(C)c(C=Nc3ccc4[nH]c(=O)[nH]c4c3)c2=O)cc1C -17.8%, COCC(=O)N1CCC2(CC1)CCN(C(=O)Nc1ccc(OC)cc1)CC2 22.2%, O=c1c(Oc2ccccc2Br)c(C(F)(F)F)oc2c(CN3CCCC3)c(O)ccc12 -21.2%, Cc1cc(C(F)F)n2nc(C(=O)Nc3cccnc3Cl)nc2n1 -21.3%, OCCN1CCN(C(=S)c2ccc(Br)cc2)CC1 4.83%, COCC(=O)N1CCC[C@@]2(CCN(c3ncccn3)C2)C1 -23%, COc1ccc2c3c([nH]c2c1)[C@H]1C[C@@H]2[C@@H](C[C@@H](O)[C@H](OC)[C@H]2C(=O)O)CN1CC3 4.43% [at 11.4 µM], Cc1ccccc1-c1cc(N(C)C)ncn1 9.36% [at 2.29 µM], COc1cc(C(=O)Nc2ccc3c(c2)OCCO3)c(-n2cnnn2)cc1OC -8.95%, Cc1cc(C)n2nc(SCC(=O)N/N=C/c3ccccc3F)nc2n1 -19.2%, COCCn1c(=O)c(-c2ccc(Cl)cc2)nc2cnc(Nc3ccccc3)nc21 6.62%, COc1ccccc1CNc1ncnc2ccc(-c3ccccc3CN(C)C)cc12 -2.92% [at 2.29 µM], Clc1ccccc1-c1cc(NCCN2CCOCC2)ncn1 16.8% [at 2.29 µM], N[C@@H](Cc1c[nH]c2ccc([N+](=O)[O-])cc12)C(=O)O 9.84% [at 11.4 µM], COc1ccc(F)cc1S(=O)(=O)NC(Cc1ccccc1)C(N)=O (stereo not drawn) -18.3%, CCCc1nc2sc3ccccc3c(=O)c2c(=O)n1CCOC -13.7%, O=C=Nc1ccc(Cc2ccc(N=C=O)cc2)cc1 (tested in a mixture with another compound) 2.55% [at 11.4 µM], Cc1ccc(CS(=O)(=O)CCC(=O)NCCN2CCCC2)cc1 9.44%, O=C(O)c1cc(C(=O)O)nc(C(=O)O)c1 13.5% [at 11.4 µM], CC(=O)Nc1sc2c(c1CN1CCN(C)CC1)CCCC2 -27.7%, Cn1c(=O)c2c(ncn2CN2CCN(Cn3cnc4c3c(=O)n(C)c(=O)n4C)CC2)n(C)c1=O 5.13% [at 11.4 µM], C/C(CCN1CCCCc2nc(C)c(C)cc21)=N\OC[C@@H](C)[C@H](OCc1ccccc1)C(C)C -7.17% [at 11.4 µM], C[C@@H]1O[C@H](O[C@@H]2[C@@H](Oc3cc(O)c4c(c3)O[C@H](c3ccc(O)cc3)CC4=O)O[C@@H](CO)[C@@H](O)[C@H]2O)[C@@H](O)[C@H](O)[C@@H]1O -28.2% [at 25.6 µM], O=C1C2=C(Nc3cc([N+](=O)[O-])ccc3N2)O[C@@H]1c1ccc([C@H]2OC3=C(Nc4ccc([N+](=O)[O-])cc4N3)C2=O)cc1 -18.7% [at 11.4 µM], O=C(O)CCC(=O)c1ccc2sc3ccccc3c2c1 -2.22% [at 11.4 µM], CO[C@@H]1COC(=O)C/C=C\[C@@H](C)COC(=O)[C@H](Cc2ccccc2)NC(=O)C/C=C\[C@H]1C -17.6% [at 11.4 µM], O=C1Nc2ccccc2C1=Nc1cccc2ncccc12 17.9% [at 11.4 µM], Cc1[nH]n(-c2ccc(S(=O)(=O)O)cc2)c(=O)c1N=Nc1ccccc1 21.2% [at 11.4 µM], COc1ccc(NC(=O)N2CC3(CCN(C(=O)c4c(C)noc4C)CC3)C2)cc1 5.26%, COCCNc1nc(-c2ccc(C(=O)N(C)C)cc2)nc2ccccc12 -2.68% [at 2.29 µM], COc1cccc(-c2cc(NCc3cccs3)ncn2)c1 -10.2% [at 2.29 µM], COc1ccc(C2CC(=O)CC(=O)C2n2cncn2)cc1 (stereo not drawn) -4.99%, C#CCCCO/N=C1/C[C@@H](O)[C@@H](O)[C@@H]2[C@@H]3C(=O)N([C@@H](C)c4ccccc4)C(=O)[C@H]3CC[C@@H]12 -23.8% [at 11.4 µM], Cc1cc(N2CCN(c3nc4ccccc4s3)CC2)n2ncnc2n1 4.71%, COc1cccc(Nc2ncc3nc(-c4cccs4)c(=O)n(-c4ccccc4)c3n2)c1 19.2%, CC(C)NC(=O)N1CC2(CCN(C(=O)c3ccco3)CC2)C1 2.28%, N#Cc1ccc(-c2ccc(F)cc2)nc1Oc1ccc(Cl)c(Cl)c1 -18.5%, O=C(Oc1ccccc1)N1CCC2(CC1)CCN(c1cccc(-c3ccccc3)c1)CC2 -2.21%, O=C(O)[C@H]1C[C@@H](CP(=O)(O)O)CCN1 -28.6%, CCN(c1nc(N)c(C(=O)N=C(N)N)nc1Cl)C(C)C 26.6%, NC(N)=NC(=O)c1nc(Cl)c(N2CCCCCC2)nc1N -10.5%, COC(=O)C/C=C\[C@H](C)[C@H](CO)NS(=O)(=O)c1ccc(C)cc1 0.902% [at 11.4 µM], O=C(NCCCN1CCc2ccccc2C1)C1CCN(S(=O)(=O)N2CCCC2)CC1 -27%, CN(C)CCCn1c2ccccc2c2cnccc21 4.43% [at 11.4 µM], Cc1cc(N)c2cc(NC(=O)Nc3ccc4nc(C)cc(N)c4c3)ccc2n1 -18.2% [at 11.4 µM], O=C(O)CSCNC(=O)CC12CC3CC(CC(C3)C1)C2 -24.2%, O=c1[nH]c2ccccc2c2ccccc12 -16.3%, C1CCC(C(C[C@@H]2CCCCN2)C2CCCCC2)CC1 6.08% [at 25.6 µM], CN(C)C(=O)c1ccc(-c2nccc(NCc3ccccc3)n2)cc1 -14% [at 2.29 µM], O=C(CNS(=O)(=O)c1ccc(Br)s1)N1CCC(N2CCCCC2)CC1 -20.1%, COc1ccc(C(=O)Nc2ccc(NC(=O)c3ccco3)c(Cl)c2)cc1OC -6.18%

AC50, inactive:
Cc1nnc(SCC2=C(C(=O)O)N3C(=O)[C@@H](NC(=O)Cn4cnnn4)[C@@H]3SC2)s1

AC50, active:
Cc1ccccc1-n1nc2c(c1NC(=O)c1c(-c3ccccc3Cl)noc1C)CSC2 1.41 µM, Cc1nc2c(C(=O)NCc3ccc4c(c3)OCO4)c[nH]n2c(=O)c1Cc1ccccc1F 0.501 µM, OCCNc1nc(SCc2ccccc2)nc2sc3c(c12)CCC3 7.94 µM, CCOC(=O)c1cc(-c2ccc(Cl)cc2)nc2c1c(C)nn2CCC#N 10 µM, Cc1ccc(Nc2ccc(-n3ccnc3)nn2)cc1C 0.0794 µM, CCCCC(=O)NC(Nc1cc(C)ccn1)(C(=O)OCC)C(F)(F)F (stereo not drawn) 22.4 µM, Cc1cccc(N(CC(=O)NC2CCCC2)C(=O)c2cc3cc4cccc(C)c4nc3s2)c1C 0.794 µM, COC(=O)[C@@]1(Cc2ccc(OC)cc2)[C@H]2c3cc(C(=O)N4CCCC4)n(CCCNc4ncc(C(F)(F)F)cc4Cl)c3C[C@H]2CN1C(=O)c1ccccc1 7.94 µM, COc1ccc(CNc2ncnc3ccc(-c4ccccc4OC)cc23)c(OC)c1 0.398 µM, COc1cc(NC(=O)c2ccccc2)c(OC)cc1NC(=O)CN1CCN(c2ccccn2)CC1 3.16 µM, Cc1ccc(NC2c3ncccc3C(=O)N2Cc2ccc(F)cc2)cc1 (stereo not drawn) 15.8 µM, Cc1c(Cl)c([N+](=O)[O-])nn1Cc1ccc(C(=O)N/N=C\c2cccc(Br)c2)o1 5.62 µM, COC(=O)c1[nH]c2ccc(Br)cc2c1NC(=O)CN1CCCc2ccccc21 0.891 µM, COC(=O)[C@@]1(Cc2ccccc2)[C@H]2c3cc(C(=O)N4CCCC4)n(Cc4ccsc4Br)c3C[C@H]2CN1C(=O)c1ccccc1 2 µM, COc1ccc(O[C@H]2C=C[C@@H](c3ccccc3)O[C@H]2COC(=O)N2CCCCC2)cc1 2.51 µM, COc1ccc(Nc2ncc(C(=O)N3CCN(c4ccc(F)cc4)CC3)c3ccccc23)cc1 2.24 µM, c1ccc(-c2nc(NCc3cccnc3)c3ccccc3n2)cc1 3.55 µM, CCc1ccc(C(CC(=O)c2ccc(Cl)cc2)C(=O)O)cc1 (stereo not drawn) 10 µM, O=C(Nc1ccccc1C(=O)NCCc1ccccc1)c1ccco1 2.82 µM, CN(Cc1ccccc1)S(=O)(=O)c1ccc(OCC(=O)N2CCOCC2)cc1 14.1 µM, Cc1cc(NC(=O)COC(=O)c2ccc(S(=O)(=O)N3CCCc4ccccc43)cc2)no1 3.55 µM, Cc1ccc(S(=O)(=O)N(CC(=O)N2CCN(c3ccc(F)cc3)CC2)C2CCCCC2)cc1 3.55 µM, CCc1ccc(NC(=O)CS(=O)CC(=O)NCCCc2ccccc2)cc1 (stereo not drawn) 0.794 µM, COc1cc(-c2nc3ccccn3c2/N=C/c2ccccc2)ccc1O 14.1 µM, O=C(Nc1nc2ccccc2n1Cc1ccccc1)c1ccc(COc2ccccc2[N+](=O)[O-])o1 2 µM, CC(=O)N1CCC2(CCCN(c3cccc(-c4ccccc4)c3)C2)CC1 12.6 µM, O=C(CN(Cc1ccccc1)S(=O)(=O)c1ccc2c(c1)OCCO2)N/N=C/c1ccc(F)cc1 14.1 µM
